Experimental data published in the supplement of paper PMC9694430.
Where a name gives a salt, the structure may show the parent alone.

Assays:
Test in all cases: thermal shift delta Tm vs DMSO control; higher = stronger stabilization (binding)
Settings in all cases: 12.5 µM; protein concentration 2 µM
LOC_OS01G57100-cb003 = tested on: LOC_OS01G57100-cb003
Procedure, shortened: (§1)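 The melting temperature shift given here is a triplicate mean, measured against protein that received only DMSO. Melting temperatures came from Boltzmann fits of differential scanning fluorimetry data on E. coli-expressed, purified rice kinase domain constructs. Each 19.5 μl well contained 2 μM kinase, 100 mM potassium phosphate pH 7.5, 150 mM NaCl, 10% glycerol, 5 × SYPRO Orange and compound in DMSO. Plates were scanned from 25°C to 95°C at 0.05°C/s.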

LOC_OS01G60330-cb001 = tested on: LOC_OS01G60330-cb001
Procedure, shortened: as §1

LOC_OS01G60700-cb002 = tested on: LOC_OS01G60700-cb002
Procedure, shortened: as §1

LOC_OS01G63280-cb003 = tested on: LOC_OS01G63280-cb003
Procedure, shortened: as §1

LOC_OS01G67340-cb003 = tested on: LOC_OS01G67340-cb003
Procedure, shortened: as §1

LOC_OS01G70970-cb002 = tested on: LOC_OS01G70970-cb002
Procedure, shortened: as §1

LOC_OS02G07810-cb001 = tested on: LOC_OS02G07810-cb001
Procedure, shortened: as §1

LOC_OS02G08530-cb003 = tested on: LOC_OS02G08530-cb003
Procedure, shortened: as §1

LOC_OS02G14120-cb001 = tested on: LOC_OS02G14120-cb001
Procedure, shortened: as §1

LOC_OS02G17970-cb001 = tested on: LOC_OS02G17970-cb001
Procedure, shortened: as §1

Row | SMILES | thermal shift delta Tm (LOC_OS01G57100-cb003) [°C] | thermal shift delta Tm (LOC_OS01G60330-cb001) [°C] | thermal shift delta Tm (LOC_OS01G60700-cb002) [°C] | thermal shift delta Tm (LOC_OS01G63280-cb003) [°C] | thermal shift delta Tm (LOC_OS01G67340-cb003) [°C] | thermal shift delta Tm (LOC_OS01G70970-cb002) [°C] | thermal shift delta Tm (LOC_OS02G07810-cb001) [°C] | thermal shift delta Tm (LOC_OS02G08530-cb003) [°C] | thermal shift delta Tm (LOC_OS02G14120-cb001) [°C] | thermal shift delta Tm (LOC_OS02G17970-cb001) [°C]
1 | CN1CCN(c2ccc(Nc3cc(-c4cccc(-n5ccc6cc(C7CC7)cc(F)c6c5=O)c4CO)cn(C)c3=O)nc2)CC1 | 0.99 | 0.83 | 1.11 | 0.24 | -0.1 | 1.04 | 0.37 | 1.24 | 0.2 | 0.75
2 | Cn1c(=O)c(Oc2ccc(F)cc2F)cc2cnc(NC(CCO)CCO)nc21 | 1.18 | 0.87 | 1.45 | 0.27 | 0.29 | 0.4 | 0.02 | 1.22 | 1.36 | 1
3 | C[C@@H](N)c1ccc(C(=O)Nc2ccnc3[nH]ccc23)cc1 | 0.44 | 1.35 | 0.79 | 0.61 | 0.47 | 0.39 | 0.79 | 0.76 | 4 | 1.28
4 | COc1cc2ncc(-c3ccccc3)nc2cc1OC [Tyrphostin AG 1296] | 0.4 | 3.29 | 1.32 | 1.35 | 1.24 | 0.75 | -0.01 | 1.3 | 2.29 | 0.27
5 | CS(=O)(=O)CCNCc1ccc(-c2ccc3ncnc(Nc4ccc(OCc5cccc(F)c5)c(Cl)c4)c3c2)o1 | 0.92 | 1.06 | 1.49 | 0.35 | -0.49 | 0.26 | 1.15 | 0.58 | -0.53 | 0.69
6 | O=C(O)CCC(=O)Nc1ccc(Br)cn1 [Bikinin] | 3.66 | 0.91 | 0.53 | 0.52 | 0.6 | 0.23 | 0.66 | 0.69 | 0.3 | 0.9
7 | O=c1sn(-c2cccc3ccccc23)c(=O)n1Cc1ccccc1 [Tideglusib] | 1.25 | 0.51 | 1.08 | 0.25 | 0.24 | -0.22 | 0.81 | 0.5 | -0.01 | 1.3
8 | Cc1ccc(NC(=O)Nc2cc(C(F)(F)F)ccc2F)cc1Nc1ccc2c(c1)NC(=O)/C2=C\c1ccc[nH]1 | 2.33 | 1.66 | 0.91 | 2.05 | 1.55 | 1.83 | 3.74 | -2.7 | 0.57 | 1.85
9 | CC(=O)Nc1cccc(-n2c(=O)n(C3CC3)c(=O)c3c(Nc4ccc(I)cc4F)n(C)c(=O)c(C)c32)c1 | 1.39 | 0.69 | 0.72 | 0.03 | -0.14 | 0.12 | 0.36 | 1.99 | 0.02 | -0.07
10 | CNS(=O)(=O)Nc1nccc(Cc2c(C)c3ccc(Oc4ncccn4)cc3oc2=O)c1F | 1.4 | 0.33 | 1.34 | 0.93 | 0.24 | 0.04 | 1.08 | 0.58 | 0.9 | 1.23
11 | O=C(NC[C@H](O)CO)c1ccncc1Nc1ccc(I)cc1F | 0.55 | 0.48 | 0.44 | 0.1 | -0.19 | 0.16 | 0.72 | 0.65 | -0.42 | 0.32
12 | Cn1cc(/C=C2\C(=O)Nc3cccnc32)c2ccccc21 | 1.08 | 12.1 | 1.27 | 0.58 | 2.54 | 4.16 | 1.32 | 4.2 | 3.15 | 1.08
13 | Cc1cc(O)c(-c2ccc([C@@H](C)CN)cc2)c2c1[nH]c(=O)c1sccc12 [OTS514 hydrochloride] | -0.04 | 2.08 | 1.5 | 0.46 | 0.86 | 0.57 | 0.41 | 1.3 | 4.21 | 1.52
14 | Cc1ccc(NC(=O)c2ccc(CN3CCN(C)CC3)cc2)cc1Nc1nc(-c2cccnc2)cs1 [Masitinib (AB1010)] | 0.04 | 1.59 | 0.59 | 0.19 | -0.46 | 0.24 | 0.34 | 0.9 | 0.12 | 0.55
15 | CCN(CC)CCNC(=O)c1c(C)[nH]c(/C=C2\C(=O)Nc3ccc(F)cc32)c1C [Sunitinib] | -0.24 | 9.23 | 0.91 | 0.49 | 4.15 | 6.85 | 0.37 | 4.95 | 7.49 | 0.22
16 | COc1cc(N2CCN(C)CC2)ccc1Nc1ncc2c(n1)N(C)c1ccccc1C(=O)N2 | 0.71 | 0.79 | 1.11 | 0.14 | 0.39 | 0.32 | 0.41 | 0.62 | 2.52 | 0.53
17 | CC(C)CC(=O)Nc1n[nH]c2c1CN(C(=O)C1CCN(C)CC1)C2(C)C | 1.01 | 1.35 | 0.94 | 0.65 | 0.25 | 0.19 | 1.09 | 0.95 | 0.04 | 1.36
18 | COCCOc1cnc2ccn([C@H](C)c3nnc4c(F)cc(-c5cnn(C)c5)cn34)c(=O)c2c1 | 0.7 | -0.01 | 0.32 | 0.22 | 0.31 | 0.36 | 0.15 | 0.71 | 1.22 | 0.15
19 | O=C(Nc1ccccc1C(=O)NC1CCCCNC1=O)c1cc2ccccc2s1 (stereo not given) | 1.14 | 1.02 | 0.65 | -0.03 | 0.41 | 0.19 | 0.51 | 0.19 | 0.18 | 0.88
20 | CCn1cc(-c2ccnc3[nH]c(-c4cccc(CN(C)C)c4)cc23)c(-c2ccc(NC(=O)N(C)C)cc2)n1 | 1.51 | 0.61 | 1.18 | 2.91 | 0.66 | 0.18 | 0.49 | 1.02 | 6.39 | 1.01
